# Rows were chosen to be rich in hits. Some 2.4% of all compounds tested hit in one or more screens of this group.
# RTF Ca sens inh: cardiac RTF calcium desensitization; inhibition, % at 7.15 µM; AID 493244; 0.12% of 340,000 active; IANBD-labeled cardiac RTF, Ca2+ fluorescence;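 active means inhibition above the mean inhibition of all tested compounds plus 3 SD, cut at about 17% in these data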;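 further: assay run at fixed EC70 calcium of 1.6 mM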
# cardiac RTF act: cardiac RTF calcium sensitization; activation, % at 7.2 µM; IANBD-labeled TnC RTF fluorescence at EC20 calcium; 0% EC20 calcium, 100% full calcium; P19429+P45379; 0.24% of 340,000 active;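 active means activation above the mean over all tested compounds plus 3 SD, cut at about 30% in these data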;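 further: rise in fluorescence read as greater calcium sensitivity of cardiac thin filaments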
# CRFBP-R2 agonist: CRF-BP/CRF-R2 complex agonism; HEK293 CRF-R2/CRF-BP, calcium dye fluorescence (FLIPR); percent of saturating CRF peptide response; activation, % at 13.2 µM; 0.46% of 350,000 active;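 active means activation of at least 50%, plus an integration ratio under a set limit after plate pattern correction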
# CRFR2-BP antag: antagonists of CRF-binding protein/CRF-R2 receptor complex; HEK293 CRF-R2/CRF-BP, CRF-induced calcium fluorescence; inhibition, % at 11.8 µM; 0.59% of 350,000 active;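 active means inhibition of the ligand-induced calcium signal above about 50% at the single tested concentration, limit read from the data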
# ANO1 block: inhibitors of mouse TMEM16A calcium-activated chloride channel | Q8BHY3 | HEK293 TMEM16A/YFP iodide influx fluorescence, ionomycin | normalized B-score (activity score, 25-100; higher = stronger inhibition) at 10 µM | 1.2% of 310,000 active;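 active means ratio plate-corrected score three or more library SD toward inhibition, starting fluorescence score within five deviations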;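 further: score derived from kinetic fluorescence span divided by baseline fluorescence per well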
# ANO1 activ: mouse TMEM16A channel activation, primary screen; HEK293 TMEM16A/YFP-H148Q/I152L, iodide quench fluorescence; stronger effect = lower value; 0.3% of 340,000 active; B-score at 10 µM;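 active means fluorescence-ratio B-score plate-corrected deviation score at least 3 library SD below zero, with starting fluorescence score within 5 deviations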;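 further: channel opened by trigger with iodide after compound preincubation; score built on the fluorescence ratio of max minus min over baseline; more negative score means more quench and so TMEM16A activation or potentiation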
# TMEM16A reconf: TMEM16A (mouse) chloride channel inhibition, re-confirmation. shares compounds with ANO1 block. HEK293 TMEM16A/YFP-H148Q, iodide quench fluorescence; ionomycin added to raise cell calcium. inhibition, % at 10 µM. 39% of 2,300 active. AID 652189;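 active means mean duplicate percent inhibition, scaled so buffer wells are 0 and the reference blocker 100, over three buffer SD above buffer mean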
# TMEM16A Ca cntr: calcium mobilization counter-screen hit for TMEM16A inhibitor series; shares compounds with ANO1 block; TMEM16A/YFP HEK293, Fluo4 calcium mobilization; calcium response (% of ionomycin), % at 10 µM; 2% of 2,300 active;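 active means duplicate-averaged calcium signal over 20% of the ionomycin maximum, relative to buffer baseline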;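 further: each well's signal is peak minus trough fluorescence divided by its pre-addition baseline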
# Parental YFP cnt: counter-screen for TMEM16A inhibitors: effect in parental YFP-HEK293 cells. shares compounds with ANO1 block. AID 652233. 2,300 tested, under 10 active. iodide YFP quench, ionomycin. YFP ratio F(max-min)/F0 at 10 µM;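 active means yellow fluorescent protein signal ratio exceeding the buffer control mean by over 5 SD of those controls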;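 further: ratio is mean of duplicate wells from kinetic YFP trace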
# ClC-1 inh: rat ClC-1 inhibition, TMEM16A specificity screen | shares compounds with ANO1 block | CHO ClC-1-YFP, iodide influx fluorescence quench; iodide control reads 0, buffer control 100 | ratio percent, % at 10 µM | 2,300 tested, under 10 active;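 active means duplicate-mean ratio percent above the mean of iodide-only control wells, which defines zero, plus 5 of their SD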;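 further: higher percent means stronger block of ClC-1 iodide influx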
# Hits are given with their value; - = inactive; . = not tested or not shown.
SMILES,RTF Ca sens inh,cardiac RTF act,CRFBP-R2 agonist,CRFR2-BP antag,ANO1 block,ANO1 activ,TMEM16A reconf,TMEM16A Ca cntr,Parental YFP cnt,ClC-1 inh
COc1ccc(S(=O)(=O)N(CC(=O)NCC2CCCO2)c2ccc(F)cc2)cc1OC (configuration not stated),-,-,-,-,-,-,.,.,.,.
CCCCC1OC23CCCCC2C(C#N)(C(=N)O3)C1(C#N)C#N (configuration not stated),-,-,-,-,-,-,.,.,.,.
O=C(COC(=O)C1=COCCO1)NCc1ccc(F)cc1,-,-,-,-,-,-,.,.,.,.
Cc1cc(C)cc(-n2c(C)cc(/C=N/NC(=O)CSc3ncccn3)c2C)c1,-,-,-,-,25,-,-,-,-,-
CCC(C)(C)c1nnc(NC(=O)CCC2CCCCC2)s1,.,.,-,-,-,-,.,.,.,.
CCOC(=O)COc1ccc(S(=O)(=O)Nc2ccc3c(c2)OCCO3)cc1,-,-,-,-,-,-,.,.,.,.
COc1ccc(Br)cc1C(=O)Nc1ccccc1N1CCCC1,-,-,-,-,100,-,24.5%,-,-,-
CCc1ccc(CN2CCN(C(=O)c3cccc(OC)c3OC)CC2)cc1,-,-,-,-,25,-,-,-,-,-
CCOC(=O)c1c(NC(=O)CC2Nc3ccccc3NC2=O)sc(C)c1C (configuration not stated),-,-,-,-,-,-,.,.,.,.
Cc1cc(=O)[nH]c(N=N/C(=N/Nc2ccc(O)cc2)c2ccccc2)n1,-,-,-,-,-,-,.,.,.,.
Cc1sc2nc(CSC(C)C(=O)Nc3ccc(C#N)cc3)[nH]c(=O)c2c1C (configuration not stated),-,-,-,-,25,-,-,23%,-,-
O=C(NNC1=C(C(=O)C(F)(F)F)CCC1)c1ccc(Br)cc1,-,-,-,-,100,-,16%,-,-,-
COc1ccc(Cl)cc1N(CC(=O)N1CCCC1)S(C)(=O)=O,-,-,-,-,-,-,.,.,.,.
CCn1c(CCNC(=O)c2cccs2)nnc1SCC(=O)Nc1ccc(Cl)cc1,-,-,-,-,25,-,-,-,-,-
Cn1c(SCC(=O)Nc2ccc3c(c2)OCCO3)nnc1-c1ccco1,-,-,-,-,100,-,-,-,-,-
COc1ccc(CNC(=O)CCn2c(=O)oc3ccccc32)c(OC)c1,-,-,-,-,-,-,.,.,.,.
O=C(NNS(=O)(=O)c1ccc(F)cc1)c1cc2ccccc2cc1O,-,-,-,-,100,-,24%,-,-,-
COC(=O)c1ccc(C(=O)OC)c(N)c1,.,.,.,.,-,.,.,.,.,.
O=C1C2C(c3ccccc3)CC=CC2[C@H](c2ccc(C(F)(F)F)cc2)N1Cc1ccccc1 (some centres not stated),-,-,-,-,25,-,-,-,-,-
Cc1ccc(S(=O)(=O)c2nc(-c3cccs3)oc2N2CCC(C(N)=O)CC2)cc1,-,-,-,-,.,-,.,.,.,.
CCOc1ccc(OCC)c(-c2c(=O)n(OCc3ccc(C(C)(C)C)cc3)c3ccccc3[n+]2[O-])c1,-,-,-,-,-,-,.,.,.,.
COc1ccc(C(=O)COc2ccc(F)cc2)c(O)c1C,-,-,-,-,-,-,.,.,.,.
COc1cc(C(=O)Nc2nc(-c3ccc(C)cc3)cs2)ccc1OCC(=O)N1CCOCC1,-,-,-,-,-,-,.,.,.,.
CC1CCCN(C(=O)C(C)Sc2nc(-c3ccccc3)cc(C(F)(F)F)n2)C1 (configuration not stated),-,-,-,-,100,-,-,-,-,-
CCOC(=O)C1=C(C)OC(=Cc2ccccc2)C1=O,.,.,-,-,.,.,.,.,.,.
SMILES,RTF Ca sens inh,cardiac RTF act,CRFBP-R2 agonist,CRFR2-BP antag,ANO1 block,ANO1 activ,TMEM16A reconf,TMEM16A Ca cntr,Parental YFP cnt,ClC-1 inh
Cc1ccc(C(C)NC(=O)c2c(C)noc2C)cc1C (configuration not stated),-,-,-,-,25,-,-,-,-,-
Cn1c(CNS(=O)(=O)c2ccc(F)cc2)n[nH]c1=S,-,-,-,-,100,-,-,-,-,-
O=C(Oc1cccc(Nc2ncnc3ccccc23)c1)c1ccccc1Cl,-,-,-,-,100,-,18%,-,-,-
Cc1nn(S(=O)(=O)c2cccs2)c(C)c1Sc1ccc([N+](=O)[O-])cc1,-,-,-,58,100,-,44%,-,-,-
Cc1[nH]n(-c2ccccc2)c(=O)c1C(=O)c1ccccc1,-,-,-,-,-,-,.,.,.,.
Cc1ccc(S(=O)(=O)Nc2cc(C(F)(F)F)ccc2N2CCOCC2)cc1,-,-,-,-,-,-,.,.,.,.
COc1ccc(-c2cc(C(=O)N(C)CC(=O)Nc3cccc(F)c3)c3ccccc3n2)cc1,-,-,-,-,-,-,.,.,.,.
Cc1cc(OCC(=O)Nc2ccncc2)ccc1Br,-,-,-,-,100,-,-,-,-,-
Cc1ccc(N2CCN(S(=O)(=O)N3CCCCC3)CC2)cc1Cl,-,-,-,-,-,-,.,.,.,.
O=C(Nc1ccc(N2CCN(C(=O)c3ccco3)CC2)c(Cl)c1)c1cc2ccccc2o1,-,-,-,-,-,-,.,.,.,.
CSC(=NNC(=O)c1ccc(O)cc1)SC,-,-,-,-,-,-,.,.,.,.
COc1ccc(-c2csc(=Nc3ccccc3)n2CCO)cc1,-,-,-,-,100,-,44%,-,-,-
CC(=O)c1c(O)cc(O)c(C(C)=O)c1O,-,-,-,-,100,-,31%,-,-,-
Cc1cc(Cl)ccc1OCC(=O)Nc1ccccc1NS(=O)(=O)c1cccs1,-,-,-,-,-,-,.,.,.,.
